The values that follow come from PubChem BioAssay.

Records with an inconclusive call do not appear. Unmarked numbers belong to inactive results.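 The calls were made as follows: active = cell viability at or below a set limit in both duplicate runs, the limit being the all-compound median minus 4 SD (cut at about 23% in these data, passing the limit was not always enough); inconclusive = no clear call, values can overlap the other calls; inactive = the rest.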

This assay can be described thus: growth suppression of beta-catenin knockout HCT116, pilot screen, human colon tumor cells (AID 823).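 Also: 0% = wells killed by 20 µM Hyamine and 100% = untreated DMSO cell wells.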 To be noted: CellTiter-Glo, 60 h, at 10 µM, hits give low values. A general note: ATP-based viability assays read luminescence as a measure of living cells.
As a reminder, the viability is a read-out of living cells in per cent, often relative to untreated cells. Turning to `Cc1cc(C)c(C)c(S(=O)(=O)Nc2ccccc2C(=O)NCCCn2ccnc2)c1C`, the viability was 70.2%. In the case of `COc1ccc(N2CCN(CCCNC(=O)CCCn3c(=O)[nH]c4ccsc4c3=O)CC2)cc1` it was 94%. Under `CC12COC3(C(=O)Nc4cccnc4)CC1CCC32C` (stereo unspecified) stands 109%; under `CCOC(=O)C1CCN(C(=O)c2ccc(NC(=O)C3CCCO3)cc2)CC1` (stereo unspecified), 88.8%; under `O=C(CSc1oc(-c2ccc(F)cc2)nc1S(=O)(=O)c1ccccc1)NCC1CCCO1` (stereo unspecified), 90.8%. In the case of `O=C(NCC1COc2ccccc2O1)c1ccc(NC(=O)C2CCCO2)cc1` (stereo unspecified), the viability was 99.7%.

In the case of `COc1ccc(N2CCN(CCNC(=O)c3ccc(NC(=O)C4CCCO4)cc3)CC2)cc1` (stereo unspecified), the viability is 99.8%.

For the compound `CC(C)N(C(=O)C1CC(=O)OC12CCCCC2)C(C)C` (stereo unspecified), the viability is 99.1%. With `Cn1nnc2c(NCc3ccco3)nccc21`, the viability was 96.6%.

Turning to `CCCCNC(=O)c1ccc(NC(=O)C2CCCO2)cc1` (stereo unspecified), the viability was 96.5%. For `CC1Cc2ccccc2N1C(=O)CCS(=O)(=O)c1cccc2nonc12` (stereo unspecified), the viability is 85.7%. Consider `O=C(NCc1cccs1)C1CCCN(S(=O)(=O)c2ccc3c(c2)OCO3)C1` (stereo unspecified), for which the viability was 90.8%.

Regarding `O=C(CCCOc1ccccc1)Nc1nnc(C2CCCO2)s1` (stereo unspecified), the viability was 102%. For the compound `CC(C)Sc1nc(NCc2ccco2)c2c3c(sc2n1)COC(C)(C)C3`, the viability is 56%.

Regarding `CC(=O)c1c(C)n(-c2ccc(N(C)C)cc2)c2ccc(OCC(N)=O)cc12`, the viability was 84.8%. As for `O=C(CS(=O)(=O)c1c[nH]c2ccccc12)Nc1ccc2c(c1)OCCO2`, the viability is 95.7%.
